Over roughly 33,000 sequences, “E-score (-0.5 to 0.5)” has its median near -0.032; the highest 2% begin near 0.36. This excerpt belongs to a sample that is enriched for the highest values.
These sequences were tested against T1, Sko1 (UniProt Q02100) (assay: PBM E-score (8-mer binding enrichment) (E-score (-0.5 to 0.5)); higher = stronger / more preferred TF binding). Conditions: protein concentration: 200 nM; construct: GST-full length.
T1 sequence: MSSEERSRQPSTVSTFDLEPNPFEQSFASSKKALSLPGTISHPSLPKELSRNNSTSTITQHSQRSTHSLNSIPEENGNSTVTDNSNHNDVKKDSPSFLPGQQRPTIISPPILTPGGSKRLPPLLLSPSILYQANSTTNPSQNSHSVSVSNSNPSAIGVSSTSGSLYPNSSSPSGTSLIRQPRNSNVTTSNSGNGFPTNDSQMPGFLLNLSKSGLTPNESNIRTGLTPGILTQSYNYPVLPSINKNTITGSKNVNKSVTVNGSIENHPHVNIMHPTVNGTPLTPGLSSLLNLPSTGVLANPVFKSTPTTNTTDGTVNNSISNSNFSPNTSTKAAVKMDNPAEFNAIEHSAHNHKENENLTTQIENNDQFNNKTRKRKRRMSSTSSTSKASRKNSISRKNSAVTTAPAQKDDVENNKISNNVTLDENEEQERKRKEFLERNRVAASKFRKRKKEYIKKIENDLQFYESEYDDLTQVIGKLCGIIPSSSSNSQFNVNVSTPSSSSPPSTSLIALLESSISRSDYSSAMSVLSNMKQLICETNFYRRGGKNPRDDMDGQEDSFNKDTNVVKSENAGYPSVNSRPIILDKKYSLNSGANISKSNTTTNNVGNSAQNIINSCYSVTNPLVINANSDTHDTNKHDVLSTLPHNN
Experimental: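 Universal 'all 10-mer' protein binding microarrays (Agilent AMADID 015681) probed with GST-tagged S. cerevisiae TFs (full-length or DBD) made by in vitro transcription/translation (PURExpress), about 100-200 nM. Bound TF was detected with fluorescent anti-GST. Each ungapped 8-mer (which stands for itself and its reverse complement) is scored by the PBM enrichment score (E-score), a modified Wilcoxon-Mann-Whitney statistic from -0.5 to +0.5, computed with the Universal PBM Analysis Suite. Scale: above 0.35 generally sequence-specific binding.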

Point of comparison: CAATTACC, “PBM E-score” value 0.156. Against it:
- CCACATCA — higher, 0.175
- GAGATCGA — lower, 0.0574
- ATCACTCA — lower, 0.0754
- GAGCTAGA — lower, -0.11
- CCTGTTCA — lower, -0.203
- AAGCATAG — lower, -0.128
- AGAGCAGG — lower, -0.126
- CATCGCCG — lower, -0.137
- AAACAGCC — lower, -0.17
- GCTATACC — lower, -0.171
- AAATCCCC — lower, -0.238
- GGTAGATA — lower, 0.0735
- AGTATGAT — higher, 0.286
- AGTATGAG — lower, 0.129
- AGTATGAC — higher, 0.376
- AACCTACC — lower, -0.193
- CTAGGGTA — lower, -0.161
- CAGTGAGA — lower, 0.0132
- GGTAATTA — higher, 0.239
- CGTAATTC — higher, 0.435
- CATAATTC — higher, 0.238
- CGTAATTA — higher, 0.439
- AGTAATTA — higher, 0.263
- AGTAATTC — higher, 0.169
- GGAAAACC — lower, -0.128
- CATTAGCC — lower, -0.188
- AGTGACAC — higher, 0.191
- AGTGACAA — lower, 0.0709
- AATGACAC — higher, 0.258
- AATGACAT — higher, 0.4
- AATGACAG — lower, 0.0139
- AGTGACAT — higher, 0.361
- ACTGCCTG — lower, -0.0718
- AGAAGCAT — lower, -0.0822
- CTGGGTTC — lower, -0.145
- ACCACAGC — lower, -0.195
- AATGGCGC — lower, -0.0228
- AATGGCGT — higher, 0.387
- AATGGCGG — lower, -0.3
- CACTCCTC — lower, -0.168
- ACTCAGCT — lower, -0.174
- AGCGTACG — higher, 0.214
- CACGTACG — higher, 0.406
- CCCGTACA — lower, -0.273
- AACGTACA — higher, 0.303
- CGCGTACA — higher, 0.209
- CCCGTACG — lower, 0.0984
- AACGTACC — higher, 0.223
- CAAGTACG — lower, 0.135
- CTCGTACC — lower, 0.123
- CACGTACA — higher, 0.389
- CACGTACC — higher, 0.407
- CGCGTACG — higher, 0.401
- ACTTATTA — higher, 0.157
- GAGCCCTC — lower, -0.351
- ACCTTTCC — lower, -0.271
- AGGGCGAT — lower, -0.0344
- ACTAGGGC — lower, -0.211
- GCACTTAA — lower, 0.109
- AAACCTGC — lower, -0.203
- AGCTTCCT — lower, 0.0027
- GCCGTACA — lower, -0.148
- GCCGTACC — lower, -0.175
- GTCGTACA — lower, 0.0687
- ACCGTACA — lower, 0.0593
- GACGTACA — higher, 0.446
- TCCGTACA — lower, 0.0313
- GACGTACC — higher, 0.433
- TACGTACA — higher, 0.477
- GGCGTACC — lower, -0.0685
- ATTCAAGA — lower, 0.0257
- ACTCTCAA — lower, -0.00162
- CGTGTGGA — lower, 0.00704
- AAATCTCG — lower, 0.014
- GACACTTA — lower, -0.00276
- CAATTACG — higher, 0.455
- AAATTACG — higher, 0.439
- AAATTACC — lower, 0.0333
- ATATTACA — higher, 0.175
- CAATTACA — higher, 0.167
- ATATTACG — higher, 0.465
- AAATTACT — higher, 0.196
- ATATTACC — higher, 0.251
- AAGGTCGA — lower, -0.0566
- ACCAAGCT — lower, 0.0443
- GACACCAC — lower, -0.0851
- CACTATCG — lower, -0.0728
- GAATCATC — lower, 0.0732
- CCGTTATA — lower, 0.0635
- ACGTTAGC — higher, 0.352
- CCGTTATC — lower, -0.00855
- ACGTTACA — higher, 0.359
- GCGTTATA — higher, 0.194
- ACGTTACG — higher, 0.428
- ACGTTATA — higher, 0.426
- ACGTTGTG — higher, 0.311
- ACGTTACC — higher, 0.297
- ACGTTATC — higher, 0.413
- GCGTTGTA — lower, 0.057
- ACGTTGTA — higher, 0.394
- CGCGCTGC — lower, -0.147
- CGCCCGGA — lower, -0.211
- TACTGAAA — higher, 0.219
- AGAGACGA — lower, 0.0256
- CCGGCTCA — lower, -0.162
- AAGAGAAC — lower, 0.0447
- GTGTGAGA — lower, 0.0436
- ACGTTAAG — higher, 0.325
- ACGTTATG — higher, 0.419
- ACGTTAGG — higher, 0.244
- CTGACGCA — higher, 0.403
- GCGACGCA — lower, 0.128
- CTGACGCC — higher, 0.159
- AGGACGCA — lower, -0.117
- CGGACGCA — lower, -0.121
- AAGACGCG — lower, -0.115
- ACGACGCG — lower, 0.148
- GGGACGCA — lower, 0.0981
- ATGACGCG — higher, 0.476
- GTGACGCA — higher, 0.457
- ACGACGCA — higher, 0.334
- ATGACGCA — higher, 0.492
- GGACCTCA — lower, -0.0759
- ACCTGCGC — lower, -0.192
- AGTGTGGG — lower, -0.197
- CACCTGGC — lower, -0.0659
- CAGCCCTC — lower, -0.334
- CCCTAGAG — lower, -0.32
- ATTCCCGG — lower, -0.0536
- ACTAAGTA — lower, 0.0919
- AGGCGCGG — lower, -0.242
- ACAAACCG — lower, -0.0685
- ATGCCCGG — lower, -0.334
- GCGGTTAA — lower, -0.186
- TAATTCTA — higher, 0.227
- ATCACCAA — lower, 0.0298
- ATGACTCC — lower, -0.00531
- ATGACGCC — higher, 0.449
- AAGACGCC — lower, -0.165
- TACTAGAA — lower, 0.124
- CGACGTAG — higher, 0.368
- AGACGTTA — higher, 0.283
- CGACGTGC — higher, 0.22
- CGACGTAC — higher, 0.412
- GGACGTTA — higher, 0.251
- CGACGAAG — lower, 0.00357
- CGTCGTAG — lower, 0.0813
- AGACGTAA — higher, 0.447
- AGACGGAA — lower, -0.136
- GGACGTAC — higher, 0.275
- CGACGTTC — lower, -0.0745
- GGACGTAA — higher, 0.426
- CAAAAATC — lower, 0.131
- CCGACTCA — lower, -0.246
- ACCTAACA — lower, 0.056
- CATTTGCG — higher, 0.179
- ACGCAGCC — lower, 0.0962
- AATACTTA — higher, 0.178
- CGACGTAA — higher, 0.472
- CGACGTGA — higher, 0.344
- CGACGTTA — higher, 0.337
- ACTGCACA — lower, -0.0526
- CTAACGGA — lower, 0.007
- ATAACGTA — higher, 0.461
- CTAACGTA — higher, 0.374
- GTAACGTA — higher, 0.421
- ATAACGAA — higher, 0.268
- GTAACGAA — higher, 0.216
- ATAACGGA — lower, 0.0991
- GTAACGCA — higher, 0.217
- CTAACGAA — lower, 0.0318
- TCGTCTCA — lower, -0.0858
- ATTTCGAA — higher, 0.247
- AGTGGGGA — lower, -0.201
- ACACCTTG — lower, 0.00022
- TTTGCAAA — lower, 0.0584
- ATTCATCG — lower, -0.0686
- AACCAGAA — lower, 0.0649
- AGTAGGAA — lower, -0.0265
- CGGAAGGA — lower, -0.178
- GCAACGTA — higher, 0.399
- ACAACGTC — higher, 0.368
- ACAACGTG — higher, 0.218
- ACAACGTA — higher, 0.416
- ACAACGCC — lower, 0.0338
- ACAACGGA — lower, 0.00163
- CCAACGCA — lower, 0.117
- GCAACGAA — lower, 0.148
- GCAACGCA — lower, 0.0485
- CCAACGTC — higher, 0.236
- CCAACGTA — higher, 0.387
- ACAACGAA — lower, 0.0922
- ATCACTCC — lower, -0.0415
- CACACCCC — lower, -0.208
- CGCGAACC — lower, -0.0595
- AATCCAAT — lower, 0.0698
- CTCGGATC — lower, -0.0845
- TAATTCGA — higher, 0.198
- ATGCACTG — lower, -0.0475
- AGATATTC — lower, 0.0644
- ATAACGTC — higher, 0.425
- ATAACGCG — higher, 0.184
- ATAACGTG — higher, 0.377
- ATAACGGG — lower, 0.00173
- CTAACGTC — higher, 0.338
- ATAACGAC — higher, 0.241
- ATTGCTTC — lower, -0.109
- CCGAACTC — lower, -0.125
- CTGTTAGA — lower, -0.0627
- AAGTTCTC — lower, -0.203
- AAATGATT — higher, 0.263
- AAATGATG — higher, 0.373
- CAATGATG — higher, 0.381
- CAATGATA — higher, 0.254
- AAATGATA — higher, 0.266
- CAATGATC — lower, 0.0721
- CCCGATAC — lower, -0.0866
- CCTACTTA — lower, -0.00728
